These results are taken from PubChem BioAssay (NCATS).

The structures appear in SMILES notation. Several values for one entry are separate records, joined by “and”; a condition that tells them apart may be missing. Equal entries are not always repeated. Records with an inconclusive call do not appear. Some compounds were tested as several samples or in several runs, with calls that do not always agree. Activity calls are given as the source filed them. Calls follow the shape of the dose curve; as a rule, active = well fitted inhibition curve with a large enough effect; inconclusive = small, poorly fitted or top-dose-only effect; inactive = no such curve, though single readings can be large or run the other way.
% is scaled to controls: 0 for no effect and ±100 for the full control effect; potency is read from the fitted curve at half-maximal effect.

The nature of the test: Primary qHTS for inhibitors of nuclear receptor binding SET domain protein 2 (NSD2) in an RCH-ACV wild type WT cells (2C) (AID 1645877). Also: nearly all actives have a fitted effect of over 70% in size. The note with it: RCH-ACV (leukaemia line) NSD2 WT (2C) viability, CellTiter-Glo, 72 h; series mostly up to 44.9 µM; activity change, negative = cell killing: at the top concentration.
`O=C1[C@H](Cc2ccc(O)cc2)N2C(=O)CCN(C(=O)NCc3ccccc3)[C@H]2CN1Cc1cccc2ccccc12`: the Potency is 3.72 µM (active).
Take `NC(=O)C1CCCc2c1[nH]c1ccc(Cl)cc21` (configuration not stated): the “activity change, negative = cell killing” value is -38.4% (inactive).
Still for that read-out and setting: next, `O=C1CCCC2=C1C(c1[nH]ncc1Cl)N=C(Nc1nc3ccccc3o1)N2` (configuration not stated): -13.8% (inactive).
For the compound `CC(C)(Sc1ccc(CCN(CCCCC2CCCCC2)C(=O)NC2CCCCC2)cc1)C(=O)O`, the outcome was inactive.
Consider `Cc1csc(NC(=O)c2sc3nc4c(c(C(F)(F)F)c3c2N)CCC4)n1`, for which the “activity change, negative = cell killing” value was 6.11% (inactive).
Take `CO[C@@H]1[C@H](N(C)C(=O)c2ccccc2)C[C@H]2O[C@]1(C)n1c3ccccc3c3c4c(c5c6ccccc6n2c5c31)C(=O)NC4`: the Potency was 1.3 µM (active) and 525 nM (active).
As for `COc1ccc(-c2ccc3c(N4CCOCC4)nc(N4C[C@@H](C)O[C@@H](C)C4)nc3n2)cc1CO`, the “activity change, negative = cell killing” value is -96.2% (inactive).
Consider `CS(=O)(=O)c1ccc(C(=O)Nc2ccc(Cl)c(-c3ccccn3)c2)c(Cl)c1`, for which the Potency entry was “inactive”.
On to `Cc1cc(SCc2sc(-c3ccc(C(F)(F)F)cc3)nc2C)ccc1OCC(=O)O`, for which the “activity change, negative = cell killing” value is -9.13% (inactive).
Turning to `Oc1cccc(-c2nc(N3CCOCC3)c3oc4ncccc4c3n2)c1`, the Potency is 0.166 µM (active).
On the same count and under the same terms, next, `CCCS(=O)(=O)Nc1ccc(F)c(C(=O)c2c[nH]c3ncc(-c4ccc(Cl)cc4)cc23)c1F`: 16.4 µM (active) and inactive; `CCC(=O)N[C@H]1CC[C@H](C(=O)N(C)c2ccc(-c3nc4ccccc4o3)cc2)C1`: 18.6 µM (active).
Regarding `CCCn1c(=O)c2[nH]c(C34CC5CC3C[C@@H](C5)C4)nc2n(CCC)c1=O`, the “activity change, negative = cell killing” value is -4.09% (inactive).
Take `CC1(C)CNc2cc(NC(=O)c3cccnc3NCc3ccncc3)ccc21`: the Potency entry is “inactive”.
The same measure, in the same setting: the figure for `CCC(C)(C)C(=O)O[C@H]1C[C@@H](C)C=C2C=C[C@H](C)[C@H](CC[C@@H]3C[C@@H](O)CC(=O)O3)[C@H]21` is 8.33 µM (active).
Same read-out and setting: the figure for `N#CC[C@H](C1CCCC1)n1cc(-c2ncnc3[nH]ccc23)cn1` is 18.3 µM (active) and 9.34 µM (active).
With `CCOc1cc(N2CCC(O)CC2)ccc1Nc1ncc2c(n1)N(C)c1ccccc1C(=O)N2C`, the Potency is 2.63 µM (active).
On the same count and under the same terms, next, `COc1ccc(C2=N[C@H](c3ccc(Cl)cc3)[C@H](c3ccc(Cl)cc3)N2C(=O)N2CCNC(=O)C2)c(OC(C)C)c1`: 18.6 µM (active).
Turning to `COc1c(Cl)cc2c([nH]c3cnccc32)c1NC(=O)c1cccnc1C`, the Potency is 9.34 µM (active).
Turning to `NC(=O)c1ccc(I)c([N+](=O)[O-])c1`, the Potency is 16.6 µM (active).
As to `CC(C)c1onc(-c2c(Cl)cccc2Cl)c1COc1ccc(/C=C/c2cccc(C(=O)O)c2)c(Cl)c1`, the “activity change, negative = cell killing” value was -5.27% (inactive).
For `Cc1n[nH]c(C)c1Cc1sc2c(c1C(=O)N1C[C@H](O)CO1)c(=O)n(C)c(=O)n2CC(C)C`, the Potency result was “inactive”.
As to `CN[C@@H](C)C(=O)N[C@H]1CCCC[C@H]2CC[C@@H](C(=O)N[C@@H](c3ccccc3)c3cn(CCCCc4ccc(CCCCn5cc([C@@H](NC(=O)[C@@H]6CC[C@@H]7CCCC[C@H](NC(=O)[C@H](C)NC)C(=O)N76)c6ccccc6)nn5)cc4)nn3)N2C1=O`, the “activity change, negative = cell killing” value was -17% (inactive).
As for `Cc1cnc(Nc2ccc(OCCN3CCCC3)cc2)nc1Nc1cccc(S(=O)(=O)NC(C)(C)C)c1`, the Potency was 1.83 µM (active) and 1.86 µM (active).
Still for that read-out and setting: the figure for `CN(C)c1ccc(Nc2nc(N)n(C(=O)c3c(F)cccc3F)n2)cc1` is 0.833 µM (active); for `O=C(c1cc(Cc2n[nH]c(=O)c3ccccc23)ccc1F)N1CCN(C(=O)C2CC2)CC1` it is 3.72 µM (active).
Turning to `CCn1c(-c2nonc2N)nc2cnc(Oc3cccc(NC(=O)c4ccc(OCCN5CCOCC5)cc4)c3)cc21`, the Potency was 326 nM (active) and 417 nM (active).
For `COc1ccc2c3n(c(=NC(=O)c4cccnc4)nc2c1OC)CCN3`, the Potency was 0.186 µM (active).
On the same count and under the same terms, the figure for `Cc1cc(Nc2nc(N[C@@H](C)c3ncc(F)cn3)ncc2Cl)n[nH]1` is 2.05 µM (active) and 3.72 µM (active).
Still for that read-out and setting: the figure for `c1ccc(-c2nn3c(c2-c2ccnc4cc(OCCN5CCOCC5)ccc24)CCC3)nc1` is 16.6 µM (active); for `CCc1cc(Nc2nccc(-c3c(-c4ccc(OC)c(C(=O)Nc5c(F)cccc5F)c4)nc4ccccn34)n2)c(OC)cc1N1CCC(N2CCN(S(C)(=O)=O)CC2)CC1` it is “inactive and 5.9 µM (active)”.
The same measure, in the same setting: next, `OCCC#Cc1nc(-c2ccc(F)cc2)c(-c2ccncc2)n1CCCc1ccccc1`: 18.4 µM (active) and 9.34 µM (active).
In the case of `O=C(O)[C@@H](c1ccc(OCc2ccc3ccccc3n2)cc1)C1CCCC1`, the “activity change, negative = cell killing” value is 7.5% (inactive).
As for `Nc1nc2ccc(OC(F)(F)F)cc2s1`, the Potency was 20.9 µM (active).
`Cc1ccnc(NS(=O)(=O)c2ccc(NC(=O)Nc3ccc(S(=O)(=O)Nc4nccc(C)n4)cc3)cc2)n1`: the “activity change, negative = cell killing” value is -3.6% (inactive).
With `O=C(C1CC1)N1CC[C@@H](Cn2c(-c3ccc(-c4ccc5occc5c4)cc3)nc3cnccc32)C1`, the Potency was 16.6 µM (active).
As for `COc1ccccc1[C@H](c1cccc2ccccc12)[C@@](C)(C#N)C(=O)N1CCC(c2cccc(C(F)(F)F)c2)CC1`, the “activity change, negative = cell killing” value is 1.61% (inactive).
